High-throughput results deposited in PubChem BioAssay by The Scripps Research Institute Molecular Screening Center.
hcDAF12 agonist – H. contortus DAF-12 nuclear receptor activators, primary screen, cell-based, luminescence, HEK293, lit1-tk-luc reporter. hit rate 1.4% among 370,000. HEK293 hcDAF-12 lit1-tk-luc reporter; 0% DMSO, 100% Δ7-dafachronic acid. activation, % at 6.8 µM. AID 652067, 2013;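 active means activation above the mean of all tested compounds plus 3 SD, cut at about 5.5% in these data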;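 further: 100% = response to 3 µM Δ7-dafachronic acid high control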
hgDAF12 agonist – H. glycines DAF-12 receptor agonists, primary screen, cell-based, luminescence, HEK293, GAL4 fusion, UAS-luciferase | Nuclear hormone receptor DAF-12 (Heterodera glycines), GAL4 fusion | HEK293 GAL4-hgDAF12 UAS-luciferase reporter, agonist luminescence; normalized to butyrate control | AID 687014, 2013 | activation, % at 6.8 µM | hit rate 1.8% among 370,000;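 active means activation above a cutoff set at the mean of all screened compounds plus 3 SD, cut at about 10% in these data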;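 further: 0% = DMSO wells and 100% = sodium butyrate wells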
DAX1 inh-1 – DAX1 (NR0B1) inhibitors on StAR promoter, primary screen, cell-based, luminescence, SF-1 (NR5A1), full-length DAX-1 | HEK293T StAR-luciferase reporter, SF-1/DAX-1 repression relief | inhibition, % at 6.8 µM | hit rate 1.1% among 370,000 | AID 652010, 2013;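 active means inhibition above the mean over all tested compounds plus 3 SD, cut at about 3.6% in these data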;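 further: 0% = DAX-1 cells with DMSO and 100% = cells lacking DAX-1 with DMSO; higher inhibition means more luminescence from relief of DAX-1 repression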
ssDAF12 agonist – S. stercoralis DAF-12 nuclear receptor activators, primary screen, cell-based, luminescence, HEK293, GRIP1 co-expression, lit1-tk-luc; HEK293 ssDAF-12/GRIP1 lit1-tk-luc reporter; % of 3 µM dafachronic acid response; activation, % at 6.8 µM; AID 652126, 2013; hit rate 1% among 370,000;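 active means activation above the mean over all tested compounds plus 3 SD, cut at about 0.9% in these data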;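 further: 0% = DMSO-only wells and 100% = 3 µM delta7-dafachronic acid wells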
DAX1 inh-2 – DAX1 (NR0B1) inhibitors, primary screen, cell-based, HEK293, Gal4-DAX1, luciferase luminescence; Nuclear receptor subfamily 0 group B member 1 (Homo sapiens), P51843; HEK293 Gal4-DAX1 luciferase reporter; inhibition, % at 6.75 µM; hit rate 0.99% among 340,000; AID 504766, 2011;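 active means inhibition above the mean over all tested compounds plus 3 SD, cut at about 4.2% in these data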;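 further: 0% = DAX1-transfected cells with DMSO and 100% = empty-vector control cells with DMSO; inhibition shows as a rise in luminescence from relieved DAX1 repression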
SMARCA2 activ – SMARCA2 (BRM) function activators, primary screen, cell-based, luminescence, high throughput | hit rate 1% among 370,000 | activation, % at 9.1 µM | MG213 cells, MMTV-luciferase reporter, dexamethasone, overnight; in the data active means activation above about 7.8%;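 further: 0% = vehicle wells and 100% = reference activator wells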
DAX1 inh confirm – DAX1 (NR0B1) inhibitors relieving SF-1 repression, confirmation, cell-based, luminescence, HEK293T, full-length DAX-1, SF-1 activated StAR promoter. shares compounds with DAX1 inh-1. HEK293T StAR-promoter luciferase reporter, SF-1/DAX-1 repression. inhibition, % at 6.8 µM. hit rate 87% among 2,400. AID 652134, 2013;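 active means inhibition above the average of every tested compound plus 3 SD, cut at about 3.8% in these data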;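 further: 0% = DAX-1 cells with DMSO and 100% = no DAX-1 control cells with DMSO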
Target sequence (P51843 whole entry, looked up): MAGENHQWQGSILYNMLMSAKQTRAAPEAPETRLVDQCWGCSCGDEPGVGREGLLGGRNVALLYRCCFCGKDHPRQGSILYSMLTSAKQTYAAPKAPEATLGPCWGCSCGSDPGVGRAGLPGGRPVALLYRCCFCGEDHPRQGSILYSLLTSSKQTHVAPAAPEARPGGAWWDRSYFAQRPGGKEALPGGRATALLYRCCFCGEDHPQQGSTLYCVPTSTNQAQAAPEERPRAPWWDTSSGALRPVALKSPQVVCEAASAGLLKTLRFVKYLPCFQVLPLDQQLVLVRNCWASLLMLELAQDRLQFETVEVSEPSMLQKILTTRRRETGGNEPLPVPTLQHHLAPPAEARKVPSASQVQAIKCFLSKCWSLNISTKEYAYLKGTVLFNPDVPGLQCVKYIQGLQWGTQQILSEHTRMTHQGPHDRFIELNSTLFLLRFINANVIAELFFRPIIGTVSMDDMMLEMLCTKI
SF1 AF2mut Luc – StAR reporter signal changes without DAX1, counter-screen for DAX1 inhibitor project, cell-based, luminescence, AF-2 mutant SF-1, transactivation; shares compounds with DAX1 inh-1; HEK293 StAR-luciferase, SF-1 AF2 mutant; inhibition, % at 6.8 µM; hit rate 78% among 2,400; AID 652136, 2013;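 active means inhibition above the mean of all tested compounds plus 3 SD, cut at about 3% in these data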;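 further: 0% = DAX-1 transfected cells with DMSO and 100% = cells without DAX-1 with DMSO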
LXR ag – LXR agonists, Gal4 luciferase reporter, confirmation, counter-screen for hcDAF-12 agonist project, cell-based, luminescence, HEK293, H. contortus campaign; 3,400 tested, under 10 active; activation, % at 6.8 µM; AID 743027, 2013; shares compounds with hcDAF12 agonist; HEK293 Gal4-LXR tk-luc reporter, 24 h; normalized: DMSO 0%, positive control 100%;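 active means mean percent activation of the reporter above a cutoff set as the average over tested compounds plus their standard deviation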
hcDAF12 conf – H. contortus DAF-12 receptor agonists, confirmation, cell-based, luminescence, HEK293, lit1-tk-luc, triplicate | shares compounds with hcDAF12 agonist | HEK293 hcDAF-12 lit1-tk-luc reporter; % of Δ7-dafachronic acid response | hit rate 61% among 3,400 | activation, % at 6.8 µM;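 active means mean activation across triplicate tests above the threshold derived from the earlier primary screen, cut at about 5.5% in these data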;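 further: 0% = DMSO only wells and 100% = 3 µM Δ7-dafachronic acid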
hgDAF12 ag – H. glycines DAF-12 receptor agonists, confirmation, cell-based, luminescence, HEK293, GAL4-LBD fusion; shares compounds with hgDAF12 agonist; HEK293 GAL4-hgDAF12 luciferase reporter, agonist mode; percent of butyrate response; activation, % at 6.8 µM; hit rate 80% among 3,300;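 active means mean activation over triplicate wells above the hit cutoff derived from the earlier primary screen, cut at about 11% in these data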;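 further: 0% = DMSO low control and 100% = 2 mM sodium butyrate high control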
LXR ag 2 – LXR agonists, Gal4 luciferase reporter, confirmation, counter-screen for hgDAF-12 agonist project, cell-based, luminescence, HEK293, H. glycines campaign; shares compounds with hgDAF12 agonist; 24 h; activation, % at 6.8 µM; 3,300 tested, under 10 active; AID 743051, 2013;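 active means mean activation of the triplicate above a set limit carried over from the primary screen, none filed active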
Numbers without * were called inactive. This is a sample that favours compounds with a hit; in the whole collection about 4.8% have one here.

Results for COc1cccc(Cn2cc(COC(=O)N(C)Cc3ccccc3)nn2)c1 ?
hcDAF12 agonist: -1.7; hgDAF12 agonist: -0.9; DAX1 inh-1: -0.8; ssDAF12 agonist: -1.2; SMARCA2 activ: -1.6

Results for COc1ccc2c(c1OC)C(=O)OC2Nc1nc(-c2ccc(-c3ccccc3)cc2)cs1 (configuration not stated) ?
hcDAF12 agonist: 9.1*; hgDAF12 agonist: 21.3*; DAX1 inh-1: 5.1*; ssDAF12 agonist: 0.9*; DAX1 inh-2: 2.6; SMARCA2 activ: 3.4; DAX1 inh confirm: 10.4*; SF1 AF2mut Luc: 6.5*; LXR ag: 0.9; hcDAF12 conf: 3.0; hgDAF12 ag: 13.6*; LXR ag 2: 0.8

What do the screens show for `COc1cccc(/C=C/C(=O)Nc2ccc3c(c2)OCCO3)c1OC`?
hcDAF12 agonist: 7.7*; hgDAF12 agonist: 18.5*; DAX1 inh-1: 10.1*; ssDAF12 agonist: 0.6; DAX1 inh-2: -1.9; SMARCA2 activ: 4.8; DAX1 inh confirm: 10.7*; SF1 AF2mut Luc: 5.3*; LXR ag: 1.7; hcDAF12 conf: 5.9*; hgDAF12 ag: 16.6*; LXR ag 2: 1.1

What do the screens show for `Cc1ccc2nc(-c3cccc(Cl)c3)c(Cc3cccc(Cl)c3)n2c1`?
hcDAF12 agonist: 2.4; hgDAF12 agonist: 10.2; DAX1 inh-1: 3.4; ssDAF12 agonist: -0.3; SMARCA2 activ: 1.6

Results for COc1ccc(-c2nn(-c3ccccc3)cc2N)cc1 ?
hcDAF12 agonist: 3.7; hgDAF12 agonist: 16.2*; DAX1 inh-1: 5.3*; ssDAF12 agonist: 0.0; DAX1 inh-2: 1.6; SMARCA2 activ: 0.8; DAX1 inh confirm: 9.2*; SF1 AF2mut Luc: 5.8*; hgDAF12 ag: 15.6*; LXR ag 2: 0.5
